Experimental data reported in ChEMBL document CHEMBL3988442, “University of Dundee, Small-Polar-MMV Screening Library” (2021).
Out of some 48,000 compounds screened, about 13,000 (27%) showed an effect of 50% or more. Some of the results follow.

What follows are compounds tested on Wolbachia pipientis (assay: Anti-Wolbachia Cell-Based Screen). Conditions: 5 µM.
Type: functional
Design: scale not given: in the data most compounds retested in dose-response had high values

Going from `COC(=O)CN(CC1CCOC1)C1CC1` (centres undefined) to `Cc1nsc(NC(=O)NC2CCOCC2)n1`, the “Percent Effect” value rises from -11.06% to 5.232%.

Going from `Cc1cnccc1N1CCN(C(=O)CCCN2CCCCC2)CC1` to `Cc1oc(C(C)C)cc1C(=O)N1CCN(c2cnn(C)c(=O)c2)CC1`, the “Percent Effect” value falls from -8.637% to -13.93%.

Going from `COc1ncccc1C(=O)N1CC(c2nc(-c3ccccn3)no2)C1` to `N#Cc1ccccc1C(=O)N1C[C@H]2CC[C@@H]1CN(c1ncccn1)C2`, the “Percent Effect” value falls from -3.614% to -29.72%.

Compared with `Cc1[nH]c(=O)[nH]c(=O)c1CN1CCCC(CCc2c(F)cccc2F)C1` (centres undefined), `O=C(Nc1nc2c(s1)CN(S(=O)(=O)C1CC1)CC2)c1c(F)cccc1F` is higher in “Percent Effect” value: -22.77% for the first, -9.469% for the second.

First: Cc1cc(C)n(-c2ccc(CNCc3ccc(OC(C)C)cc3)cn2)n1
Second: Cn1cc(CNCCOc2ccc(F)c(F)c2)c(-c2cccnc2)n1
The “Percent Effect” value of the first is lower: -13.05% for the first, 7.876% for the second.

Compared with `Oc1nnc(-c2cccs2)c2sc(N3CCCCC3)nc12`, `CN(Cc1nnc(-c2cccs2)o1)Cc1nc2c(s1)CCCC2` is lower in “Percent Effect” value: 11% for the first, -3.278% for the second.

Compared with `Cl.O=C(Nc1cccc(F)c1)C1=NOC2(CCNCC2)C1`, `Cc1sc2c(C3CCNCC3)nc(Nc3cccc(F)c3)n2c1C.Cl` is higher in “Percent Effect” value: 1.069% for the first, 83.53% for the second.

First: Cc1nc(C2CCCNC2)cc(N2CCc3nc(N)sc3C2)n1 (centres undefined)
Second: Cc1sc2c(C3CCCNC3)nc(Nc3cccc(F)c3)n2c1C.Cl (centres undefined)
The “Percent Effect” value of the first is lower: -10.94% for the first, 138.6% for the second.

Going from `Cc1nn(C(C)C)c(C)c1S(=O)(=O)Nc1cccc(F)c1` to `O=C(CCn1nc(-c2cccs2)oc1=O)Nc1cccc(F)c1`, the “Percent Effect” value rises from 2.276% to 101.8%.

Going from `COc1ccccc1CCNC(=O)CN1CCCC1c1noc(C)n1` (centres undefined) to `CCc1ccsc1C(=O)N1CCCC(c2noc(C)n2)C1` (centres undefined), the “Percent Effect” value falls from -5.748% to -6.826%.

Going from `CCC(=O)N1CCC2(CC1)c1nc[nH]c1CCN2S(C)(=O)=O` to `Cc1nc[nH]c1CN1CCN(C(=O)c2cccs2)[C@H]2CS(=O)(=O)C[C@H]21`, the “Percent Effect” value rises from -5.847% to -2.944%.

Compared with `CC(NC(=O)Nc1nccs1)C(=O)NC1CCCC1` (centres undefined), `CC(NC(=O)Nc1nncs1)C(=O)NC1CCCC1` (centres undefined) is lower in “Percent Effect” value: 13.07% for the first, 12.84% for the second.

Going from `Cc1nn2c(nc1=O)-c1ccccc1NC2C(=O)O` (centres undefined) to `Cc1cc(C)n(CC2CCCN2C(=O)c2nccc3ccccc23)n1` (centres undefined), the “Percent Effect” value rises from -8.075% to 117.1%.

Compared with `CNc1cc(C)nc(N2C[C@@H](C(=O)O)[C@H](C3CC3)C2)n1`, `CNc1cc(C)nc(N2CCC3(CC2)[C@H](O)C[C@@H]3OCCO)n1` is lower in “Percent Effect” value: 7.259% for the first, 4.937% for the second.

Going from `CNc1cc(C)nc(C2CCN(CCO)CC2)n1` to `Cc1cc(Oc2ccccc2)nc(C2CCN(CCO)CC2)n1`, the “Percent Effect” value rises from 109.8% to 153.9%.

Going from `Cc1ccc(CNCC2CCN(CCO)CC2)cc1` to `OCCN1CCC(CNCc2cn(-c3ccccc3)nn2)CC1`, the “Percent Effect” value rises from -0.5522% to 3.58%.

Compared with `CC(=O)N1CCc2c(nc(-c3ccccn3)nc2N(C)CC(O)CO)C1` (centres undefined), `Cc1cc(C)n(CC2CCCN2C(=O)Cc2cn3ccccc3n2)n1` (centres undefined) is higher in “Percent Effect” value: 1.269% for the first, 13.26% for the second.

Compared with `CC(C(=O)N(C)Cc1nnc2n1CCC2)S(C)(=O)=O` (centres undefined), `CC(C)c1cc(C(=O)N2CCCC(c3cc(=O)nc4n3CCC4)C2)no1` (centres undefined) is higher in “Percent Effect” value: 0.343% for the first, 118.8% for the second.

First: COCCN(C(=O)c1ccoc1C)c1ccc(C#N)cc1
Second: COCCn1ccc(NC(=O)Nc2cccc(C#N)c2)n1
The “Percent Effect” value of the first is lower: -4.794% for the first, 15.59% for the second.

Going from `CCc1cc(C(=O)N2CCCC(c3cc(=O)nc4n3CCC4)C2)no1` (centres undefined) to `Cc1cc(C(=O)N2CCCC(c3cc(=O)nc4n3CCC4)C2)on1` (centres undefined), the “Percent Effect” value falls from 113.8% to 100.5%.

Compared with `CCc1cn[nH]c1C1CCCN(C(=O)c2cc(C(C)C)on2)C1` (centres undefined), `Cc1cc(C(=O)N2CCCC(n3nc(C)cc3C)C2)on1` (centres undefined) is higher in “Percent Effect” value: 3.205% for the first, 6.311% for the second.

First: Cc1cc(C(=O)N2CCCC(c3nccn3Cc3cscn3)C2)on1 (centres undefined)
Second: Cc1cc(C(=O)N2CCCC2Cn2nc(C)cc2C)on1 (centres undefined)
The “Percent Effect” value of the first is lower: -8.995% for the first, -0.3102% for the second.

First: CC(C)C(=O)N1CCN(C(=O)c2cc(C(C)C)on2)[C@H]2CS(=O)(=O)C[C@H]21
Second: Cc1nc(CN2C[C@@H]3CN(C(=O)[C@H]4CCCO4)C[C@@H]3C2=O)cs1.O=C(O)C(F)(F)F
The “Percent Effect” value of the first is higher: -2.919% for the first, -7.059% for the second.

Going from `Cc1cc(C)n(CC2CCCN2C(=O)c2ccc3ccccc3n2)n1` (centres undefined) to `CCn1ccnc1C1CCCN(c2nccc3ccccc23)C1` (centres undefined), the “Percent Effect” value falls from 90.81% to -22.2%.

First: Cn1nnnc1SCCNC(=O)c1c[nH]nc1C1CCCCC1
Second: CCCN(C(=O)c1cc2c([nH]c1=O)CCCC2=O)C1CCCCC1
The “Percent Effect” value of the first is lower: -16.51% for the first, -3.902% for the second.

Going from `O=C1CCC(c2ccccc2)(c2ccccc2)CN1CCO` to `CN(Cc1nnc(C2CC2)n1C)C1CCN(Cc2ccccc2)C1` (centres undefined), the “Percent Effect” value falls from -6.27% to -8.297%.

Going from `CCN1CCOC(CNCc2cnc(C(C)(C)C)s2)C1` (centres undefined) to `CN1CCOC(CNCc2cnc(C(C)(C)C)s2)C1` (centres undefined), the “Percent Effect” value falls from 96.59% to 83.62%.

Going from `CCN(CC1CN(Cc2ncc(C)o2)CCO1)c1cccnn1` (centres undefined) to `CCN1CCOC(CNCc2cnc(N(CC)CC)s2)C1` (centres undefined), the “Percent Effect” value rises from 0.3637% to 78.01%.

First: CC(C)(C)c1ncc(CNCC2CCCn3ccnc32)s1 (centres undefined)
Second: CCN(CC)c1ncc(CNCC2CCCn3ccnc32)s1 (centres undefined)
The “Percent Effect” value of the first is lower: -12.55% for the first, 9.152% for the second.

First: CCC(CCNCc1cnc(C2CCC2)s1)N1CCCC1=O (centres undefined)
Second: CC(C)(C)c1ncc(CNCC2CN(C3CC3)CCO2)s1 (centres undefined)
The “Percent Effect” value of the first is lower: 3.115% for the first, 77.82% for the second.

Compared with `CCN1CCOC(CNc2nccc(C(F)(F)F)n2)C1` (centres undefined), `CNC(=O)[C@H]1C[C@@H]2CCN(Cc3nccs3)C[C@H]2O1.O=C(O)C(F)(F)F` is lower in “Percent Effect” value: -2.512% for the first, -7.914% for the second.

Going from `COCC(=O)N1C[C@H]2CCCC(OCc3cccnc3)[C@H]2C1.O=C(O)C(F)(F)F` (some centres undefined) to `COc1ccc(CN2CCO[C@H]3CN(C4CCCC4)CC[C@H]3C2=O)cc1.O=C(O)C(F)(F)F`, the “Percent Effect” value rises from -11.84% to 4.442%.

Going from `Cc1nc(CN2CC[C@@H]3O[C@@H](C(=O)N4CCOCC4)C[C@@H]32)cs1.O=C(O)C(F)(F)F` to `O=C(O)C(F)(F)F.O=C([C@@H]1C[C@H]2[C@H](CCN2Cc2nccs2)O1)N1CCOCC1`, the “Percent Effect” value falls from 95.13% to -8.158%.

First: O=C(O)C(F)(F)F.O=C([C@H]1CC[C@@H]2[C@@H](CCN2Cc2nccs2)O1)N1CCOCC1
Second: CC1CCN(C(=O)[C@H]2CC[C@@H]3[C@@H](CCN3Cc3nccs3)O2)CC1.O=C(O)C(F)(F)F
The “Percent Effect” value of the first is higher: 110.8% for the first, 83.2% for the second.

Going from `COCCN1CC[C@@H]2O[C@H](COCc3csc(C)n3)CC[C@@H]21.O=C(O)C(F)(F)F` to `CC1CCN(C(=O)[C@@H]2CC[C@@H]3[C@@H](CCN3c3ncc(F)cn3)O2)CC1.O=C(O)C(F)(F)F`, the “Percent Effect” value falls from 5.526% to -5.679%.

Compared with `CC1CCN(C(=O)[C@@H]2C[C@@H]3CCN(Cc4nccs4)C[C@H]3O2)CC1.O=C(O)C(F)(F)F`, `O=C(O)C(F)(F)F.O=C(O)C(F)(F)F.O=C(O)C(F)(F)F.c1cncc(C[C@H]2[C@H](N3CCOCC3)CCN2Cc2nccs2)c1` is lower in “Percent Effect” value: 95.79% for the first, 6.166% for the second.

Compared with `Cc1nc(C(C)(C)NC(=O)Nc2ccc(C#N)cc2)no1`, `CC(C)N(CC(=O)Nc1cccc(C#N)c1)C1CC1` is lower in “Percent Effect” value: 2.937% for the first, -12.82% for the second.

Compared with `NS(=O)(=O)c1cnn(-c2ccc(NC(=O)CC3CCCC3)cn2)c1`, `CN(c1cccnc1N1CCCC1)S(=O)(=O)c1cccnc1` is lower in “Percent Effect” value: 31.03% for the first, -4.578% for the second.

Going from `CC(=O)c1cccc(NC(=O)COc2c(C)n(C)ccc2=O)c1` to `CC(=O)c1cccc(NC(=O)Cn2cnc(-c3cccs3)cc2=O)c1`, the “Percent Effect” value rises from 5.404% to 8.004%.

First: COC(=O)c1cccc(NC(=O)CCn2nc(-c3cccs3)oc2=O)c1
Second: CC(=O)c1cccc(NC(=O)CCn2nc(-c3cccs3)oc2=O)c1
The “Percent Effect” value of the first is lower: -4.824% for the first, 94.26% for the second.

Going from `CC(=O)c1cccc(NC(=O)Cn2nc(-c3cccs3)oc2=O)c1` to `CNC(=O)c1cccc(NC(=O)Cn2nc(-c3cccs3)oc2=O)c1`, the “Percent Effect” value falls from 114.8% to -3.203%.

First: O=C(CCNC(=O)c1ccoc1)Nc1cccc(F)c1
Second: N#Cc1cccc(NC(=O)CCn2nc(-c3cccs3)oc2=O)c1
The “Percent Effect” value of the first is lower: 8.68% for the first, 113.1% for the second.

Compared with `O=c1oc(-c2cccs2)nn1CC(O)c1ccc(F)cc1` (centres undefined), `O=S(=O)(NCCC(O)c1cccs1)c1ccccc1Cl` (centres undefined) is higher in “Percent Effect” value: -3.645% for the first, 10.54% for the second.

First: CCCNC(=O)CN1CCN(c2nc(CC)ns2)CC1
Second: Cc1nsc(NC(=O)NC2CCCN(C)C2)n1 (centres undefined)
The “Percent Effect” value of the first is higher: -2.637% for the first, -12.87% for the second.

Going from `Cc1nnc(NC(=O)NC(C)C(=O)NC2CCCC2)s1` (centres undefined) to `O=C(Nc1nc2c(s1)CCC2)NC1CCCC1`, the “Percent Effect” value rises from -0.7919% to 91.02%.

First: CCc1c(C)nc2n(c1=O)CC(C(=O)Nc1nc3c(s1)CCCC3)CS2 (centres undefined)
Second: Cl.O=C(Nc1nc2c(s1)CNCC2)C1CC1
The “Percent Effect” value of the first is lower: 1.424% for the first, 114.1% for the second.

First: Cl.O=C(Nc1nc2c(s1)CNCC2)NC1CCCC1
Second: Cc1cnc(CN2CCC(N(C)Cc3nnc(C4CC4)n3C)C2)cn1 (centres undefined)
The “Percent Effect” value of the first is higher: 156.5% for the first, -1.467% for the second.

First: O=C1CC(c2ccccc2)c2c(n3ccsc3nc2=O)N1 (centres undefined)
Second: CN(Cc1nnc(C2CC2)n1C)C1CCN(CCc2ccccc2)C1 (centres undefined)
The “Percent Effect” value of the first is higher: 12.02% for the first, -2.973% for the second.

First: CN(Cc1nnc(C2CC2)n1C)C1CCN(Cc2ccc(F)cc2)C1 (centres undefined)
Second: CN(Cc1nnc(C2CC2)n1C)C1CCN(Cc2ccncc2)C1 (centres undefined)
The “Percent Effect” value of the first is lower: 5.91% for the first, 97.4% for the second.

Compared with `CN(Cc1nnc(C2CC2)n1C)C1CCN(CCc2cccs2)C1` (centres undefined), `CN(Cc1nnc(C2CC2)n1C)C1CCN(CCc2ccncc2)C1` (centres undefined) is lower in “Percent Effect” value: 1.002% for the first, -12.03% for the second.

Compared with `Cc1cccc(CN2CCC(N(C)Cc3nnc(C4CC4)n3C)C2)c1` (centres undefined), `Cc1nc(CN2CCC(N(C)Cc3nnc(C4CC4)n3C)C2)cs1` (centres undefined) is lower in “Percent Effect” value: 125.1% for the first, 109.7% for the second.

Going from `CCc1cnc(CN(C)C2CCN(CCc3cccs3)C2)o1` (centres undefined) to `CCc1cnc(CN(C)C2CCN(Cc3nnc(C4CC4)n3C)C2)o1` (centres undefined), the “Percent Effect” value rises from 3.074% to 100.6%.
